# PKM2 act = activators of human pyruvate kinase M2 | P14618 | AID 1631 | Potency, µM (highest dose often 57.5 µM), without a hit: top-dose activation, usual class: activators | actives 0.34% (n = 260,000) | purified PKM2, Kinase-Glo ATP luminescence, activation; response scale: 0% is enzyme alone, no compound; note: potency is the fitted concentration of half-maximal effect; % is set by controls: 0 for no effect and ±100 for the full control effect; nearly all actives have a fitted effect of over 55% in size
# Target sequence (P14618 whole entry, looked up): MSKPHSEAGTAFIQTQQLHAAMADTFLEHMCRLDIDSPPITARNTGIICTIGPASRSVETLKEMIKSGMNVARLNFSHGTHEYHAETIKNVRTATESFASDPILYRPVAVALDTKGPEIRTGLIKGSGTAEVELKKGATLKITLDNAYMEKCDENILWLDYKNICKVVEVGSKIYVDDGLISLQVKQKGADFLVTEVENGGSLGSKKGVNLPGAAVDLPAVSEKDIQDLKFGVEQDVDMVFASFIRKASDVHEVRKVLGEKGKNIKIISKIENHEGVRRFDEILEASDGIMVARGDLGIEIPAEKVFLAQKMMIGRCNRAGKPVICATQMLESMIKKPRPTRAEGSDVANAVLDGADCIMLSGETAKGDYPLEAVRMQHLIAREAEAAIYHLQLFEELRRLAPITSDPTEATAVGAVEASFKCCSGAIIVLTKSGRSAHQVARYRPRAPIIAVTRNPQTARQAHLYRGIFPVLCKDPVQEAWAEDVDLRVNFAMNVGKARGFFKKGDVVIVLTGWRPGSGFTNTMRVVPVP
#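 Purified hPK-M2 (>95%) run at intermediate activity with 0.1 mM ADP and 0.5 mM PEP in 50 mM imidazole pH 7.2, KCl, MgCl2; 1 h room temperature. ATP formed read by Kinase-Glo luminescence; normalized to uninhibited and no-enzyme controls.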
# Rango dissoc inh = inhibitors of RanGTP-induced Rango-importin beta complex dissociation. O95149+P62826. AID 540253. actives 0.071% (n = 340,000). Potency, µM (doses to about 46.1 µM), for the others: top-dose activity change, negative = inhibition. Biochemical FRET Rango-importin beta, RanGTP-induced dissociation; calls by dose curve; note: potency is the fitted concentration of half-maximal effect; % of control where 0% means no effect; nearly all actives have a fitted effect of over 45% in size
#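 Compounds sat 5 min at room temperature with 0.1 uM Rango biosensor plus 0.25 uM importin beta, then FRET pre-read. RanGTP-RCC1 (0.6 uM Ran, 2mM GTP, 0.2 uM RCC1) added for 45 min, and the CFP/YFP post-read measured blocked complex dissociation.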
# A-T KAP1 phos = potential ataxia-telangiectasia treatment | F2112 A-T fibroblasts, KAP-1 phosphorylation AlphaLISA; neocarzinostatin DNA damage 30 min before lysis | AID 485349 | actives 0.19% (n = 320,000) | Potency, µM (top dose mostly 57.5 µM), for the others: at the highest dose activation, most hits filed as activators; note: potency is the fitted concentration of half-maximal effect; % of control where 0% means no effect; nearly all actives have a fitted effect of over 45% in size
#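 hTERT-immortalized A-T patient fibroblasts (F2112), 500 cells/well in OPTI-MEM, 1% FBS, got compounds for 60 min, then NCS for 30 min at 37C. Lysates were then assayed for phospho-KAP-1 by AlphaLISA (anti-pKAP1 donor, anti-KAP1 acceptor beads), 6 hr at 25C.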
# Rango-impB inh = prevents formation of the Rango-importin beta complex | Potency, µM (doses to about 92.2 µM), for the others: at the top dose inhibition of complex formation | Rango CFP/YFP FRET sensor + importin beta, 45 min | Q14974 | AID 540263 | actives 0.031% (n = 340,000); calls by dose curve;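 note: potency is the fitted concentration of half-maximal effect; 0% = DMSO wells and 100% = buffer wells lacking importin beta; nearly all actives have a fitted effect of over 15% in size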
#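 Inhibition scored from the CFP 486 nm/YFP 530 nm FRET ratio 45 min after adding 0.125 microM importin beta to 50 nM Rango biosensor preincubated 5 min with compound (room temperature, PBS with DTT, Tween-20, BSA). No-importin wells as positive control.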
# IL2 activator = activates IL-2 in a cell-based reporter assay. IL-2 activation reporter assay, cell-based qHTS; stimulated with anti-CD3/CD4/CD28 beads; in transgenic mouse T cells. activation, % (series mostly up to about 46 µM). actives 0.065% (n = 360,000); in the data active = activation above about 50%; inconclusive = mostly about 30% to 49%; note: 0% is about no effect
#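 Unstimulated transgenic mouse T cells, 750 per well, received compound and, after 60 minutes, anti-CD3/anti-CD4 bead plus anti-CD28 stimulation. EGFP and DsRed were quantified after 18 hours.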
# * = called active by the depositor; ? = inconclusive; / = not tested or not shown; [ ] = another dose, or the depositor's remark. Only some compounds are listed: those with a hit (about 0.59% of all), similar ones and a draw of the others. Unless noted, calls come from the whole dose curve; as a rule, active = well fitted activation curve with a large enough effect; inconclusive = small, poorly fitted or top-dose-only effect; inactive = no such curve, though single readings can be large or run the other way.
SMILES,PKM2 act,Rango dissoc inh,A-T KAP1 phos,Rango-impB inh,IL2 activator
Cn1c(CSCc2ccc(Cl)cc2Cl)n[nH]c1=S,28µM*,-5%,3%,-6%,-3
COC(=O)C1(C)CCCC2(C)C3CCC(C(C)C)C(CO)C3C(CO)CC12 (stereo unspecified),/,/,/,/,-1
CC(=O)Nc1sc(N/N=C/c2ccccc2)nc1-c1ccc(C)cc1,?,7%,1%,1%,-1
CC1CCN(C(=O)c2ccc(CNS(=O)(=O)c3ccc(C(C)(C)C)cc3)cc2)CC1,/,-6%,3%,-5%,0
Nc1nc2ccc(O)cc2s1,3%,-13%,0%,-4%,0
CN(c1ccc(C(=O)NCc2ccc3c(c2)OCO3)cc1)S(=O)(=O)c1ccccc1,16µM*,13%,-1%,3%,8
COc1cccc(Cn2ncc3c4sc(B(O)O)cc4n(C)c3c2=O)c1,/,/,-11%,/,/
CCc1nc(Sc2nnnn2-c2ccccc2)c2c3c(sc2n1)CCCC3,10µM*,1%,-2%,-2%,0
CCc1cccc(CC)c1NC(=S)NCCc1ccc(O)c(O)c1,22µM*,20%,-15%,-4%,0
CN1/C(=C\C=C(C#N)C#N)C(C)(C)c2ccccc21,-16%,?,1%,?,143*
O=C(c1ccc(NS(=O)(=O)c2ccccc2)cc1)N1CCN(Cc2ccc3c(c2)OCO3)CC1,13µM*,1%,2%,-1%,14
Cn1ncc(N=Cc2c(O)ccc3ccccc23)c1C(=O)Nc1cccc(Cl)c1,-7%,?,-3%,?,247*
CC(=O)c1cnc2nc(C(F)(F)F)nn2c1C,11%,0%,21%,0%,-1
Cc1cccc(-n2nnnc2SCn2nnc3ccccc3c2=O)c1,16µM*,6%,-1%,1%,-2
COc1ccc2nc(SCC(=O)Nc3cc(C)on3)c(C#N)cc2c1,/,3%,-2%,-1%,0
Cc1onc(-c2ccccc2)c1CNS(=O)(=O)c1cccc(Cl)c1,32µM*,17%,1%,-1%,0
O=C1c2ccc(-c3ccc(F)cc3OCc3ccccc3)cc2S(=O)(=O)c2cccc(C(=O)N3CCCC3)c21,/,-11%,-3%,-1%,-1
O=C(Cc1ccccc1)NC1CCN(S(=O)(=O)c2cccc(F)c2)CC1,28µM*,2%,2%,-3%,-1
CSCCOC(=O)c1[nH]c2c(c1C)C(=O)CC(c1ccco1)C2 (stereo unspecified),22µM*,-10%,-3%,0%,-4
CS(=O)(=O)N1CCN(C(=O)c2ccc3c(c2)OCCO3)CC1,9%,-10%,3%,-1%,0
CCn1cc(S(=O)(=O)c2ccc(C)cc2)[nH]c1=O,15%,-9%,0%,1%,-5
c1ccc(-c2nn3c(Cn4nnc5ccccc54)nnc3s2)cc1,-5%,-3%,1%,-4%,-2
CC(OC(=O)Cn1[nH]c(=O)c2ccccc2c1=O)C(=O)Nc1cccc(Cl)c1 (stereo unspecified),/,7%,9%,2%,-1
COc1ccc(CCNC(=O)CSc2ccc3nnc(CCNC(=O)c4ccc(C)cc4)n3n2)cc1OC,/,6.5µM*,/,?,-1
Oc1ccc(/C=C/c2ccc3ccccc3n2)cc1,-29%,18µM*,-10%,?,-3
SMILES,PKM2 act,Rango dissoc inh,A-T KAP1 phos,Rango-impB inh,IL2 activator
Cc1ccc(/C=C/C(=O)c2ccccc(=O)c2O)cc1C,4%,8.2µM*,4%,?,6
COc1ccc(S(=O)(=O)N(C)c2ccc(C(=O)NCc3ccco3)cc2)cc1,13µM*,19%,20%,-4%,0
Cc1nc2cc3c(=O)n(C)cnc3cc2n1Cc1ccccc1,/,/,/,/,-1
Cc1cccc(OC(C)C(=O)Nc2ccccc2C(=O)N2CCCCC2)c1 (stereo unspecified),2%,7%,25%,5%,-4
Cc1noc(/C=C/N(C)C)c1S(=O)(=O)N(C)Cc1ccc(F)cc1,/,?,32µM*,?,-2
CCOc1ccc(NC(=O)/C(C#N)=C\c2ccc(N3CCCC3)c(C)c2)cc1,/,?,/,?,174*
O=S(=O)(c1ccc2c(c1)OCCO2)N1C[C@@H]2C[C@H]1CN2S(=O)(=O)c1c(F)cccc1F,/,-2%,6%,-1%,0
COc1ccccc1N1CCN(C(=O)c2ccc(NS(=O)(=O)c3ccc(C)cc3)cc2)CC1,8.9µM*,0%,1%,1%,-1
CC(=O)c1cnc2nc(SCc3ccccc3C)nn2c1C,13µM*,-18%,0%,-2%,-3
O=C(NC1CCOCC1)C1CCC(=O)N(Cc2cccc(C(F)(F)F)c2)C1 (stereo unspecified),/,18%,3%,3%,1
CCC[C@@H]1CCCC/C=C\CCCC(=O)OCCN1C(=O)OC(C)(C)C,/,24%,25µM*,-1%,0
CCOC(=O)N1CCC(N2C(=O)c3ccccc3C2Nc2ccc3c(c2)OCCO3)CC1 (stereo unspecified),3%,22%,4%,-1%,-3
O=C(c1ccc(S(=O)(=O)NCc2ccco2)cc1)N1CCN(Cc2ccccc2)CC1,7.9µM*,1%,-4%,0%,0
O=C1/C(=C/C=C/c2ccco2)SC(=S)N1c1ccc(O)cc1,15%,-2%,-11%,-4%,4
COc1ccc(C(=O)N2c3ccccc3C=CC2C#N)cc1 (stereo unspecified),4%,3%,10%,-3%,-4
Cc1oc(=O)c(NC(=O)c2ccccc2)cc1C(=O)c1ccccc1,28%,-1%,2%,-4%,-2
Cc1cc2nc3n(c2cc1C)CC1CC(C(=O)NCC2CC2)N(C)C31 (stereo unspecified),-17%,48%,28µM*,-1%,-1
CCOC(=O)CC(=O)CSc1nc2ccc(C)cc2cc1C#N,-39%,?,-3%,?,2
COc1ccccc1NC(=O)C(C)OC(=O)C(C)SCC(=O)Nc1ccc(C)cc1 (stereo unspecified),/,0%,5%,2%,-5
CCOC(=O)c1ccoc1CSCC(=O)N1CCN(S(=O)(=O)c2ccc(C)cc2)CC1,25µM*,-4%,5%,-2%,3
COc1ccc(/C=N/Nc2nn3cnnc3c3ccccc23)cc1,11%,2%,45µM*,0%,-1
Cc1ccc2cc(CN(Cc3ccco3)C(=O)NCc3ccccc3)c(=O)[nH]c2c1C,-3%,-3%,0%,-1%,-1
CCO[C@H]1OC(C(=O)N2CCN(C)CC2)=C[C@@H](c2csc3ccccc23)[C@@H]1CCCO,-2%,0%,20µM*,-4%,0
Cc1onc(-c2ccccc2)c1CNS(=O)(=O)c1ccccc1,10%,0%,0%,-3%,-2
COc1ccc2oc(=O)cc(CN3CCN(Cc4ccc(OC)c(OC)c4OC)CC3)c2c1,/,2%,-1%,0%,-2

# Bioassay records deposited in PubChem BioAssay by National Center for Advancing Translational Sciences (NCATS).
